Source: PubChem BioAssay AID488837 (National Center for Advancing Translational Sciences (NCATS), 2010)
The whole screen tested about 330,000 compounds, of which about 20 (0.006%) were called active. Inconclusive results (about 1%) are left out. What follows is part of a selection rich in actives, with near analogues and random picks from the rest. Entries that show only a call come without a potency. Values without a mark were called inactive. Calls follow the shape of the dose curve; as a rule, active = well fitted inhibition curve with a large enough effect; inconclusive = small, poorly fitted or top-dose-only effect, or effect the other way; inactive = flat fitted curve, though single readings scatter.

Target: Protein phosphatase EYA2 (Homo sapiens) (UniProt O00167)
Assay: qHTS Assay for Inhibitors of the Phosphatase Activity of Eya2
Conditions: recombinant Eya2, OMFP fluorescence dephosphorylation (OMFP is methylfluorescein phosphate); series mostly up to 76.9 µM
Text: The Eya family of proteins are essential co-activators of the Six1 transcription factor. Six1 is a developmental gene that is abnormally re-expressed in a large percentage of breast cancers. This over-expression plays a causal role in the initiation and metastatic development of breast cancers. The Eya family of proteins was also found to contain a unique HAD phosphatase domain with protein tyrosine phosphatase activity which can potentially play a role in Six1-mediated breast tumorigenesis. […] We have developed and optimized a 1536 well fluorescence-based HTS assay targeting the phosphatase activity of Eya2. Inhibitors found against Eya2 could serve as potential therapeutic tools to inhibit Six1-mediated breast tumorigenesis and to increase the efficiency of radiation and certain chemo therapy. These inhibitors could also be used as chemical probes to study the function of Eya2's phosphatase activity and its role in Six1-mediated breast tumorigenesis.
The Eya2 enzyme was kindly provided by the laboratory of Dr. Rui Zhao. The 3-O-methyl-fluorescein phosphate (OMFP) substrate and all buffer reagents were purchased from Sigma Aldrich. qHTS Assay Setup: 1. Buffer- 50 mM HEPES pH 7.5, 50 mM NaCl, 5 uM MgCl2, 0.05% BSA, 1 mM DTT. 2. OMFP Stock- 10 mM solution prepared in 100% DMSO and stored in single use aliquots at -20C. Assay Procedure- 1. Dispense 1.5 ul per well of Eya2 at 0.2 uM in black medium binding 1536 well Greiner plate 2. Transfer 23 nl of compound and control compound (EGTA) to plate 3. Incubate at ambient for 10 minutes 4. Dispense 1.5 ul per well of OMFP at 50 uM 5. Incubate at ambient for 10 minutes 6. Read on ViewLux using Excitation = 485 nm, Emission = 525 nm
Potency is read from the fitted curve at half-maximal effect.

Protein phosphatase EYA2 (Homo sapiens), sequence (O00167 whole entry, looked up): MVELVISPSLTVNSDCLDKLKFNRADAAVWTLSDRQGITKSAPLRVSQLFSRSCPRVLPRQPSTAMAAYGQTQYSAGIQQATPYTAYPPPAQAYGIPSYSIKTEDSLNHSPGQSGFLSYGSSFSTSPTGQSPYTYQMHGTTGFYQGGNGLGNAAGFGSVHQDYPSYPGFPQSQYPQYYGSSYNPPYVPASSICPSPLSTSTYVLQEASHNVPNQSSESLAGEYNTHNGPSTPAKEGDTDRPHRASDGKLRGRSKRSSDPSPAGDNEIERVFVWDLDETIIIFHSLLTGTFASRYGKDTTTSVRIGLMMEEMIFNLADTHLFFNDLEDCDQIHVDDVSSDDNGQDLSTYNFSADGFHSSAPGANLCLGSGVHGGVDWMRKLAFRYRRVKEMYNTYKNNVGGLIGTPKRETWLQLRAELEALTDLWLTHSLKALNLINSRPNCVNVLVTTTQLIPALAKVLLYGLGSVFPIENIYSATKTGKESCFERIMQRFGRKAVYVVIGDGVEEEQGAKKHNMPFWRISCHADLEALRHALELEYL

Row | SMILES | activity, negative = inhibition | Potency
1 | COC(=O)[C@]1(Cc2ccccc2)N[C@H](CN(C)S(=O)(=O)c2ccc(OC(F)(F)F)cc2)[C@@H]2C(=O)N(Cc3ccccc3)C(=O)[C@@H]21 | inactive | –
2 | CN(C)N(C)C(=O)C(O)(c1ccccc1)c1ccccc1 | inactive | –
3 | COc1ccc(-c2nc3ccccc3n2CCC(C)C)cc1OC | inactive | –
4 | CN(C(=O)CSc1nnc(-c2n[nH]c3ccccc23)o1)c1ccccc1 | inactive | –
5 | COC(=O)c1ccc(CSc2ccc3nnc(-c4ccccc4)n3n2)o1 | inactive | –
6 | Cc1cc(C)c(C)c(S(=O)(=O)N[C@@H](C)C(=O)OC(C)C(=O)NC(N)=O)c1C (stereo not given in full) | inactive | –
7 | CC[C@@]1(C(=O)OC)N[C@H](CN(C)C(C)=O)[C@@H]2C(=O)N(C)C(=O)[C@@H]21 | inactive | –
8 | CC(=O)N1CCN(c2ccccc2NC(=S)NC(=O)c2cc3ccccc3o2)CC1 | inactive | –
9 | O=S1(=O)CCC(NC(=S)SCc2ccccc2Br)C1 (stereo not given) | inactive | –
10 | COc1ccc(OC)c2c1sc(=NC(=O)CN1C(=O)CCC1=O)n2C | inactive | –
11 | O=C(NCCCCO)C(F)(F)C(F)(F)C(F)(F)C(=O)NCCCCO | inactive | –
12 | CSCCC(NS(=O)(=O)c1ccc2c(c1)oc(=O)n2C)C(=O)NCc1ccccc1 (stereo not given) | inactive | –
13 | Cc1cc(C(F)F)nn1CC(=O)NC1CCCCCC1 | inactive | –
14 | Cc1cc(SCC(=O)NCCN2C(=O)CSC2=O)nc2ccccc12 | inactive | –
15 | O=C(NC1CCCC1)C(c1ccco1)N(C(=O)c1ccco1)c1ccc(F)cc1 (stereo not given) | inactive | –
16 | COc1cc(NC(=O)c2ccccc2NS(=O)(=O)c2ccc(Cl)s2)cc(OC)c1 | inactive | –
17 | O=S1(=O)N=C(N(CCO)/N=C/c2ccccc2F)c2ccccc21 | inactive | –
18 | N#CCSc1nc(-c2ccccc2)nc2ccc(F)cc12 | inactive | –
19 | CCC(CC)C(=O)Nc1ccc(S(=O)(=O)Nc2nccs2)cc1 | inactive | –
20 | Cc1cc(C(=O)Nc2ccc(C)c(S(=O)(=O)N3CCOCC3)c2)c2ccccc2n1 | inactive | –
21 | O=C(CSc1ccccc1F)NC1CCS(=O)(=O)C1 (stereo not given) | inactive | –
22 | CCCCNS(=O)(=O)c1ccc(S(=O)(=O)n2cnc3ccccc32)cc1 | inactive | –
23 | CCOc1cc(/C=C2/N=C(c3ccc(C(C)(C)C)cc3)OC2=O)cc(Cl)c1OS(C)(=O)=O | inactive | –
24 | C=CCC[C@@H](Cc1ccc(F)cc1)C(=O)OC[C@H](Cc1c[nH]c2ccccc12)NC(=O)[C@@H](CC=C)CC(=O)N(CCO)Cc1ccccc1 | inactive | –
25 | CCc1cccc(C)c1N1C(=O)CN(Cc2ccccc2)C1=S | inactive | –

Row | SMILES | activity, negative = inhibition | Potency
26 | Cc1ccc(S(=O)(=O)N2CCC(Oc3ccc(-n4cnnn4)cc3)CC2)cc1 | inactive | –
27 | CSc1cccc(NC(=O)CN2C(=O)COc3ccc(S(=O)(=O)N4CCOCC4)cc32)c1 | inactive | –
28 | O=c1ccc2cc(S(=O)(=O)N3CCN(c4ccccc4)CC3)ccc2o1 | inactive | –
29 | Cc1ccc(CC2C(=O)N(c3ccc(F)cc3)C(=O)C2C)cc1 (stereo not given) | inactive | –
30 | CCC(=O)Nc1cc(C(F)(F)F)ccc1N1CCCC1 | inactive | –
31 | CC(C)NC(=O)NCCCCCCS(C)=O (stereo not given) | inactive | –
32 | COc1ccc(OCCCC(=O)Nc2cccc(S(=O)(=O)N3CCCCCC3)c2)cc1 | inactive | –
33 | CC(O)c1cccc(NC(=O)Cc2cccc3ccccc23)c1 (stereo not given) | inactive | –
34 | CCC1Sc2ccc(S(=O)(=O)CCC(=O)NCc3cccs3)cc2NC1=O (stereo not given) | inactive | –
35 | Cc1noc(NS(=O)(=O)c2ccc(NC(=O)c3oc4ccc(F)cc4c3C)cc2)c1C | inactive | –
36 | N#CCC(=O)NC(=O)NCC1CC1 | inactive | –
37 | C#CCOCCOCCOCCNc1nc(N2CCN(C(=O)CCCCCCCCCCNC(=O)[C@H](CCCCN)n3cc(C)nn3)CC2)nc(N2CCN(C(=O)CCCCCCCCCCNC(=O)[C@H](CO)n3cc(CCCSC)nn3)CC2)n1 | inactive | –
38 | COc1ccc(CCc2nnc(CCC(=O)NCc3cnn(-c4ccccc4C)c3)o2)cc1 | inactive | –
39 | CC(C)CCNC(=O)CCNS(=O)(=O)c1ccc(Cl)cc1 | inactive | –
40 | COc1ccc(C(=O)OCc2cc(=O)n3ccsc3n2)cc1F | inactive | –
41 | Cc1ccc(NC(=O)N2CCSc3ccccc32)cc1 | inactive | –
42 | CSc1ccc(Cl)c(C(=O)OCC(=O)N2CCNC2=O)c1 | inactive | –
43 | COc1ccc(C(=O)N2CCCN(C)CC2)c(OC)c1 | inactive | –
44 | Cc1ccc(NC(=O)CCNC(=O)c2ccc([N+](=O)[O-])cc2)cc1S(=O)(=O)N1CCOCC1 | inactive | –
45 | CC(CC(=O)Nc1ccc(F)cc1F)S(=O)(=O)c1ccc2c(c1)NC(=O)CO2 (stereo not given) | inactive | –
46 | COC(=O)C1CCCCN1C(=O)c1ccc(OC2CCN(C(C)=O)CC2)c(OC)c1 (stereo not given) | inactive | –
47 | C=CCOc1ccc(C(=O)Nc2ccccc2C(=O)N2CCCC2)cc1 | inactive | –
48 | CCc1noc(C)c1C(=O)N1CCCSC1=Nc1ccccc1OC | inactive | –
49 | COc1ccc(Cl)cc1NC(=O)CCS(=O)(=O)c1ccc(Br)cc1 | inactive | –
50 | Cc1cc(=O)[nH]c(N/N=C/c2c(C)nn(-c3ccccc3Cl)c2Cl)n1 | inactive | –

Row | SMILES | activity, negative = inhibition | Potency
51 | O=C(CCc1nnc2ccc(NCCCN3CCCC3=O)nn12)NCc1ccccc1Cl | inactive | –
52 | O=C1OCCN1C(=O)[C@H]1[C@H](c2ccc(F)cc2)C(c2ccccc2)=NN1c1ccc(Br)cc1 | inactive | –
53 | COc1ccc(NS(=O)(=O)c2cc(NC(=O)COc3ccccc3F)ccc2OC)cc1 | inactive | –
54 | N=c1ccn(CC(=O)NC(N)=O)c2ccccc12 | inactive | –
55 | O=C(CSc1nnc(SCc2ccc(F)cc2)s1)Nc1ccc(C(=O)O)cc1 | inactive | –
56 | c1cc(-n2cnnn2)ccc1NC1=NCCC1 | inactive | –
57 | CCOc1ccc(NC(=O)C(C)N2C(=O)c3ccccc3C2=O)cc1 (stereo not given) | inactive | –
58 | C#CCOCCOCCOCCNc1nc(N2CCN(C(=O)CCCCCCCCCCNC(=O)[C@H]([C@@H](C)CC)n3cc(CCCCN=C(N)N)nn3)CC2)nc(N2CCN(C(=O)CCCCCCCCCCNC(=O)[C@H](CO)n3cc(CCCSC)nn3)CC2)n1 | – | 31.6 µM (active)
59 | CC(C)(C)c1cc2cccnc2n1Cc1ccccc1 | inactive | –
60 | O=C(CNC(=O)OCc1ccccc1)Oc1cc2oc(=O)cc(-c3ccccc3)c2cc1Cl | inactive | –
61 | O=S(=O)(/C=C/c1ccccc1)NCCc1ccccn1 | inactive | –
62 | N#C/C(=C\N1CCOCC1)S(=O)(=O)c1ccc(Cl)cc1 | inactive | –
63 | O=C(NCc1cc(C(F)(F)F)cc(C(F)(F)F)c1)C1CC(c2cccc(F)c2)=NO1 (stereo not given) | inactive | –
64 | O=C(Nc1ccc(OCC(=O)N2CCOCC2)cc1)c1cc(F)c(F)cc1Cl | inactive | –
65 | Nc1ncnc2c1c(I)cn2[C@@H]1C[C@H](N)[C@@H](O)[C@H]1O | inactive | –
66 | CCCOc1cccc(C(=O)Nc2ccccc2C(=O)N2CCN(C)CC2)c1 | inactive | –
67 | Cc1ccc(-n2cc(CN(C)Cc3nccn3C)c(-c3cccc(C)c3)n2)cc1 | inactive | –
68 | Cn1c(-c2ccc(F)cc2)cc2onc(-c3ccccc3Cl)c2c1=O | inactive | –
69 | CN(C)/C(CN1CCCCC1)=C1\N=C(c2ccccc2)OC1=O | inactive | –
70 | S=c1[nH]ccn1-c1ccc(Cl)cc1 | inactive | –
71 | COc1cc(C)c(S(=O)(=O)N2CCOCC2)c(C)c1C | inactive | –
72 | CCCCn1c(N)c(N(CC(C)C)C(=O)c2ccc(Br)o2)c(=O)[nH]c1=O | inactive | –
73 | Cc1ccc(CCn2c3c(c4ccccc42)CN(C)CC3)cn1 | inactive | –
74 | COc1ccc2c(C)cc3nnnn3c2c1 | inactive | –
75 | O=C1CCC([N+](=O)[O-])C(c2ccccc2Br)N1 (stereo not given) | inactive | –

Row | SMILES | activity, negative = inhibition | Potency
76 | CCOc1cc(-c2noc(CCCC(=O)NC3CCCCC3)n2)ccc1OC | inactive | –
77 | COC(=O)c1ccccc1NC(=O)CSc1n[nH]c(-c2ccncc2)n1 | inactive | –
78 | Cc1ccc(C2(C(F)(F)F)N=C3Sc4cc(C)cc(C)c4N3C(=O)N2)cc1 (stereo not given) | inactive | –
79 | CCN(CC)P(=O)(C(NC(=O)OC)C(F)(F)C(F)(F)C(F)(F)C(F)F)N(CC)CC (stereo not given) | -3.75% [at 15.4 µM] | –
80 | N/C(=N\OS(=O)(=O)c1cccc([N+](=O)[O-])c1)c1ccncc1 | inactive | –
81 | O=C(COc1ccc([N+](=O)[O-])cc1)Nc1cccc(C(=O)Nc2ccccc2C(=O)O)c1 | inactive | –
82 | CCOc1ccc(CCNC(=O)CN2C(=O)NC3(CCc4ccccc43)C2=O)cc1OCC (stereo not given) | inactive | –
83 | O=C(CS(=O)(=O)c1ccc(C(F)(F)F)cn1)NNC(=O)c1ccccc1 | inactive | –
84 | Cc1ccc(OCc2nnc(NC(=O)OCC(C)C)s2)cc1 | inactive | –
85 | CCCCCCCNc1nc(Cl)nc(NCCO)n1 | inactive | –
86 | O=C(Cc1ccccc1Cl)N1CCN(c2ccccn2)CC1 | inactive | –
87 | Cc1cccc(Nc2nnc(SCC(=O)c3c(N)n(C4CC4)c(=O)[nH]c3=O)s2)c1C | inactive | –
88 | O=C(CCc1ccc(S(=O)(=O)N2CCOCC2)cc1)Nc1ccc2ccccc2c1 | inactive | –
89 | COCc1cc(=O)[nH]c(SC)n1 | inactive | –
90 | C=CCC1(CC=C)CCCN1C(=O)c1cc(COc2ccc(-n3cncn3)cc2)on1 | inactive | –
91 | COc1ccc(C(C#N)Nc2ccc(C)cc2)cc1 (stereo not given) | inactive | –
92 | CCS(=O)(=O)c1ccc(-c2cccc(NC(=O)c3ccc(Br)o3)c2)nn1 | inactive | –
93 | CCOC(=O)c1c(CNCc2ccccc2F)c2sc(C)cc2n1C | inactive | –
94 | COc1ccc2[nH]c(C)c(CCN(Cc3cccs3)C(=S)Nc3ccccc3OC)c2c1 | inactive | –
95 | N#CC1=C(N)N(c2ccc(F)cc2)C(=O)C1 | inactive | –
96 | COC(=O)c1sc(NC(=O)COC(=O)C2CCC2)c(C(=O)OC)c1C | inactive | –
97 | COn1c(=O)c(=O)n(OC)c2ccccc21 | inactive | –
98 | Cc1cccc(C)c1NC(=S)N1CCCCCC1 | inactive | –
99 | NC(=O)C1CCCN(CC(=O)N2CCN(c3ccccc3)CC2)C1 (stereo not given) | inactive | –
100 | CCCN1Cc2cccc(C(=O)Nc3ccc(S(=O)(=O)N4CCCCCC4)cc3)c2C1=O | inactive | –
